From PubChem BioAssay (Tox21) come the findings set out here.

Calls of active or inactive are those of the source. The call rests on the fitted dose curve; in most records, active means well fitted curve in the direction sought with a large enough effect in the repeat runs; inconclusive means weak or mixed curves; inactive means flat fitted curve, though single readings scatter.

The nature of this test: qHTS assay to test for compound auto fluorescence at 590 nm (red) in HEK293 cell free culture (AID 720683). The settings on record: cell-free medium autofluorescence, Ex540/Em590 red; series mostly up to 91.3 µM. The source says:
U.S. Tox21 Program National Center for Advancing Translational Sciences [NCATS] NIH Chemical Genomics Center [NCGC] U.S. Environmental Protection Agency [EPA] National Institutes of Environmental Health Sciences [NIEHS] National Toxicology Program [NTP] U.S. Food and Drug Administration [FDA] Tox21 Assay Overview: Compound auto fluorescence often interferes with screening of the compound library against various biological targets and signaling pathways. Some of these compounds may have fluorophoric properties. Such properties may interfere with the assay outputs resulting in false positives and/or negatives. To decrease such complications and ensure the compound activities are relevant in terms of biological response, the Tox21 10K compound library was screened for auto fluorescence. From the fluorophores used as reporter signals in our screening assays, the auto fluorescence equivalencies of compounds against three fluorophores have been evaluated: Triamterene, Fluorescein and Rose Bengal sodium for blue, green and red fluorescence, respectively. The fluorescence intensities were measured using Excitation/Emission wavelengths at 405/460nm, 485/535nm and 540/590nm for blue, green and red labels, respectively. This assay includes the red fluorescence data.
Tox21 Assay Protocol Summary: 5 uL of culture medium (DMEM containing 10% FBS) per well was dispensed into black wall/clear bottom 1536-well plates using a Multidrop Combi Dispenser (ThermoFisher Scientific, Waltham, MA). After 23 nL compound or DMSO vehicle was transferred into assay plate by a pintool work station (Kalypsys, San Diego, CA), fluorescence intensities in the assay plates were measured by an Envision (PerkinElmer, Shelton, CT) plate reader using three labels for measuring blue, green and red fluorescence at […] 460, 535 and 590nm respectively.
On the technique in general: In qHTS, concentration-response curves come from the screen itself.
Take `CON(C)C(=O)Nc1ccc(Br)cc1`: the outcome was inactive. Take `C/C(=N\NC(=O)Nc1cc(F)cc(F)c1)c1ncccc1C(=O)O`: the call was inactive. To `CCOC(=O)CCl` belongs “inactive”. The same measure for `CCOP(=S)(OCC)Oc1ccc(Cl)cc1Cl`: “inactive”; for `O=C(Cl)OCc1ccccc1`: “inactive”; for `CC[C@@H](CO)NC(=O)[C@@H]1C=C2c3cccc4c3c(cn4C)C[C@H]2N(C)C1`: “inactive”.

Turning to `COC1=CC(=O)O[C@@H](/C=C/c2ccccc2)C1`, the compound was called inactive. As for `NC(=O)CS(=O)C(c1ccccc1)c1ccccc1` (stereo not given), the compound was called inactive. `COc1cc(CC(C)N)cc(OC)c1OC` (stereo not given): the compound was classed as inactive. With `O=C(Cl)/C=C/C(=O)Cl`, the result was inactive.

Take `O=C(Cl)CCl`: the call was inactive. Turning to `CCOC(=O)C(SP(=S)(OC)OC)c1ccccc1` (stereo not given), the outcome was inactive.

Turning to `N[C@@H](Cc1ccc(Oc2cc(I)c(O)c(I)c2)c(I)c1)C(=O)O`, the result was inactive. `Cl/C=C/CCl`: the compound was classed as inactive. The same measure for `Oc1ccc2c3c1O[C@H]1[C@@H](O)C=C[C@H]4[C@@H](C2)NCC[C@@]341`: “inactive”; for `O=C(O)C(Br)(Br)Br`: “inactive”; for `CS(=O)(=O)c1ccc(C(=O)C2C(=O)CCCC2=O)c(Cl)c1COCC(F)(F)F`: “inactive”. The same measure for `C#CC(C)(C)O`: “inactive”; for `CCOC(=O)c1ncn2c1CN(C)C(=O)c1c(I)cccc1-2`: “inactive”; for `Cc1ccc(Cl)c(O)c1`: “inactive”. For the compound `N#CN=C1SCCN1Cc1ccc(Cl)nc1`, the call was inactive. The same measure for `CCN(CC)C1CCCCC1`: “inactive”; for `CC1=C2[C@H]3OC(=O)[C@@H](C)[C@@H]3CC[C@@]2(C)C=CC1=O`: “inactive”. For the compound `CC(C)(O)C(Cl)(Cl)Cl`, the call was inactive.

Regarding `CCc1cc(OC)c(C[C@H](C)N)cc1OC`, the result was inactive. To `CC[C@H](N)c1ccccc1` belongs “inactive”.

Regarding `O=[N+]([O-])CCO`, the call was inactive. To `CN(C)CCN(C)C` belongs “inactive”; to `C=C(C)[C@H]1CN[C@H](C(=O)O)[C@H]1CC(=O)O`, “inactive”. The same measure for `Cn1c(CCCC(=O)O)nc2cc(N(CCCl)CCCl)ccc21`: “inactive”. Consider `CC(C)c1ccc(O)cc1`, for which the compound was classed as inactive. With `CCOP(=O)(CN(CCO)CCO)OCC`, the outcome was inactive.

Regarding `CCOC1Oc2ccc(OS(C)(=O)=O)cc2C1(C)C` (stereo not given), the compound was called inactive. In the case of `O=C(Cl)C(Cl)(Cl)Cl`, the outcome was inactive. The same measure for `CC(C)C(C)(N)C#N` (stereo not given): “inactive”; for `NNC(N)=O`: “inactive”.

For `CC1N=C(N)OC1c1ccccc1` (stereo not given), the result was inactive. To `BrCCc1ccccc1` belongs “inactive”.

As to `CCCN1CCC[C@@H]2Cc3nc(N)ncc3C[C@H]21`, the outcome was inactive. For the compound `O=C(NC(O)C(Cl)(Cl)Cl)NC(O)C(Cl)(Cl)Cl` (stereo not given), the result was inactive.
